# Assay results from PubChem BioAssay AID1347426 (Functional Genomics Laboratory (NCATS/FGL), 2020).
# Screen size: about 31,000 sequences; about 1,400 (4.5%) were called active.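 Rule for the calls: active = median seed-adjusted z-score above 1 or below -1; inactive = the rest.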 The full list was thinned out, with actives kept by preference.
# Assay: Novel Modifiers of Survival Motor Neuron (SMN) Protein: Gene Identification via Genome-wide siRNA Screen;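 note: luminescence tracks full-length SMN protein made from the SMN2 reporter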
# Conditions: HEK293T SMN2-luciferase reporter, siRNA knockdown, 72 h; actives lie on both sides
# Procedure, shortened: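 Luciferase signal, proportional to full-length SMN made from an SMN2 cDNA reporter in stable HEK293T cells, was read 72 h after siRNA reverse transfection. Values were expressed as MAD scores after non-targeting-control normalization and log10 conversion; seed analysis flagged off-targets.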
row,Sequence,median seed-adjusted z-score
1,GGCAUGAAUUUGAACUGUATT against CA8,0.172 (inactive)
2,AGAAUGCACCAAACAAACATT against DOLPP1,0.00977 (inactive)
3,CAUCGGCUAUGACAACAUUTT against PSTPIP2,0.0136 (inactive)
4,GCCUUCUUCUUAUGCAAGATT against ACTL6B,0.0703 (inactive)
5,GCUGUAGCCUUGAUGCCUATT against INMT,0.863 (inactive)
6,CCAGGGAUAUGAUUGACAATT against SERPINE2,0.0144 (inactive)
7,GCAUUUGCAAUGAAGGCUATT against DNER,-0.316 (inactive)
8,AUGUGCACCUGACUACUCATT against KRT35,-0.1 (inactive)
9,GGCAGAUAUUUAAGCCUAUTT against HDAC2,-1.27 (active)
10,GAGUUAACGUAUCAGAACATT against LRRFIP1,-0.181 (inactive)
11,CGUCAGCUAUGUAAUGUUUTT against SLC22A7,-0.387 (inactive)
12,GCAGGUCAGUUAUCAGACUTT against SLC17A1,-0.271 (inactive)
13,CUCUAGGAGUGACCACGAATT against LYPLAL1,-0.425 (inactive)
14,GAUUGAUAGAAGCACCCUATT against DCC,0.303 (inactive)
15,CAGGCUUUGUUAGACGUAATT against ZNF157,0.137 (inactive)
16,GGCUCUUCAAGGCUAUGAATT against ANXA6,-1.01 (active)
17,GGCCCAAGAUCUUCCCUAATT against GPR179,-0.513 (inactive)
18,GCGAUUGCUUUGAUGGGUATT against LTBP1,0.143 (inactive)
19,GUGUGGUCAUUCAACUUGATT against ZNF324B,0.176 (inactive)
20,GGAUUAACAUAUGAUGACATT against ADAM18,-0.913 (inactive)
21,CAUUGCAAGUUGUUCUUGATT against GJA4,-0.18 (inactive)
22,GCCUUGAACCUAGGACCAATT against PRAF2,-0.326 (inactive)

row,Sequence,median seed-adjusted z-score
1,GACCCAUUGCUGUCCAACATT against EMID1,0.979 (inactive)
2,CGACCCAGACAAUAGACUATT against CCNT1,-0.72 (inactive)
3,CAGUCUUCACUGACAACUATT against VIP,1.52 (active)
4,GAAUCCGGAUGAGUACUAUTT against PHF17,1.01 (active)
5,GUUUCGAGAUUGUUGCUAUTT against CCNL1,-1.26 (active)
6,GGUGGUACAAGAGAACGAATT against JARID2,0.115 (inactive)
7,GCCUGGUACUACUAGCUUUTT against TRPC5,-1.14 (active)
8,GAAUUGGCCGUUGGGCUUATT against COX8A,-0.0749 (inactive)
9,GGAUCCCGCUGCACAAGUUTT against CTSD,-0.282 (inactive)
10,GGAUAUUGGAUUGCCUAGATT against TCFL5,1.52 (active)
11,AAGGUAAAAUUGAAGAGUUTT against SERPINB9,0 (inactive)
12,CGGCUUUUAUGGACGAGUUTT against STX3,0.686 (inactive)
13,GUUUGAGUGUGACACCUGUTT against ZNF71,-0.0193 (inactive)
14,CCAUAGCAGUAAUGAUACATT against GRIN3A,0.241 (inactive)
15,CAAUGAACACUACUAACCATT against IL31RA,0.36 (inactive)
16,AGGUUUGGCUCAACUCUGATT against P2RX2,0.0454 (inactive)
17,CGAUUCACCAGGAACGACATT against ZBTB7B,-0.242 (inactive)
18,CUACCACAAUCAUCGAAAATT against FABP3,-0.0786 (inactive)
19,AGCUGAAAAUUGAGAACAATT against TBX4,0.968 (inactive)
20,GGAGAAAAACUAUAUGAAUTT against ZNF585B,0.158 (inactive)
21,GGUCCAACAUGCAAUCCAATT against EDEM3,0.119 (inactive)
22,CGUCAGCGGUUUAGCUGGATT against SLC25A10,-0.571 (inactive)

row,Sequence,median seed-adjusted z-score
1,GCAAGAUAACAAUUGAUAUTT against ANKRD30A,0.259 (inactive)
2,GGAAAGCAAUAAAAGUUAUTT against TAAR6,-0.124 (inactive)
3,CGAGCAAUUUAGAGACUUATT against PCDHGA3,0.27 (inactive)
4,CCUAAAGCCUGAAGAAGAATT against TXNDC2,-1.29 (active)
5,GCCUGUUCGAAAGCGCAAATT against UBR4,0.602 (inactive)
6,CACCCAACACCAAACUGUATT against HSPB6,0.394 (inactive)
7,AGAAAUUGGUGUUCAGAAUTT against GTF2F2,-1.14 (active)
8,GGAAUCGUGGAGAAUAUGATT against NUBP2,-0.21 (inactive)
9,GGUCCGCUACUACCACCAATT against FUT4,-0.24 (inactive)
10,GAAGCUUGAUCUAAUUAUATT against ZNF182,0 (inactive)
11,AGAGUGACCUGAUUGAGCATT against CSNK2B,-1.62 (active)
12,GGGAACUUCUUGGAACUUUTT against KLK12,0.243 (inactive)
13,AACUCGCUGUUGUACCUGATT against CPSF1,3.29 (active)
14,GAGCAAUGCUGACUAUCAATT against CNOT7,0.716 (inactive)
15,GCUGGUACCCGUCAACAAATT against ABCC10,-1.56 (active)
16,GGCUUGAUGCUGGUACUUUTT against HACL1,-0.0664 (inactive)
17,GGACAAGGCUAACAUCCCATT against HMGA1,0.557 (inactive)
18,AGCACUGCAUGUUCACCGATT against KLHL25,-0.0146 (inactive)
19,GUCGAGUUGUAUCGCAUUATT against COX4I1,-0.39 (inactive)
20,GAAAUACUGCGGUAUAAAATT against SYTL2,0.211 (inactive)
21,GAAUUACAGUGACAGUUCATT against AP3M1,0 (inactive)
22,CCAUUUUAGCUCUAGAAGATT against GSTA4,-0.848 (inactive)

row,Sequence,median seed-adjusted z-score
1,CGUAAAACCCAUCAAGUUUTT against B3GALNT1,0.128 (inactive)
2,ACAUCGUAGUGGGACGAAUTT against EXOSC2,-0.0798 (inactive)
3,CUGUCGCUGUCUGACCAGATT against ESRRA,-0.833 (inactive)
4,GAGUGACUGUAGAGCCUCATT against GCS1,0.819 (inactive)
5,CUACAUUGCUGGGACUAAUTT against RRM1,-5.51 (active)
6,GGACUUGAGAGAUCUCUUUTT against DAB1,0.307 (inactive)
7,CCAUCGUCAUGGUUACCAATT against PTPRA,-0.438 (inactive)
8,GGAUACAAAGCACAUAACATT against UBE2D4,0.232 (inactive)
9,GCUCAUUCCUUCUACAAUUTT against CACNA1G,0.436 (inactive)
10,CGAACUGCUUUAUGACCUATT against KIF20A,0.906 (inactive)
11,GGAAUUAUUACAAGGUAAATT against EIF3E,0.549 (inactive)
12,CGCUCACAGUCAUACACGUTT against SLC39A7,0.0554 (inactive)
13,GCAGAGAAAAUAUAACUGATT against NPHP1,-0.0667 (inactive)
14,AGCUUCUACCGUGUCCUUATT against UCK2,-1.51 (active)
15,GAACCUCGUUUCGAAAUUUTT against RIOK2,-0.16 (inactive)
16,CAGCUUCAGGAGAAUGAAATT against PPP1CC,-0.344 (inactive)
17,GUGCUAAAGAUCAUUGAUATT against TRIM32,0.109 (inactive)
18,GCAGCAAACUGACGGAGAATT against PCTK3,0 (inactive)
19,AACCCUUUGUGGAACACCATT against PSMB4,-0.16 (inactive)
20,GCCUUGAUCAAGUAACAGATT against PARD6B,0.315 (inactive)
21,AGUAUACGCUGCCCUCAUATT against RNASE3,0.588 (inactive)
22,CACUAGAUCGCGAUAAUAATT against DDB1,0.231 (inactive)

row,Sequence,median seed-adjusted z-score
1,GCAUCGUGGGCAUAGCGUATT against PCSK6,0 (inactive)
2,GCAUUUUGCAUAUCCACCATT against TRMT12,0.352 (inactive)
3,GAAAAUCGAAAGACUAAAATT against UTP11L,-0.755 (inactive)
4,CCAUGGAUUUUGUACUGCUTT against VPS35,-0.511 (inactive)
5,UCAGCUUCAGCUUAACUGATT against TUBA1B,0.0888 (inactive)
6,GCCUGACAGUGGUAUACAATT against COPZ1,-1.02 (active)
7,GGAUUUUAUUCUUCACCGUTT against RBMS3,0.0976 (inactive)
8,CAACUUUGAGGUAAAGUCATT against PRPF19,-0.485 (inactive)
9,ACAUGUUUUUAGAAUUGCUTT against TST,0 (inactive)
10,GACCGUUUAAUGAAGCUUUTT against SPTLC2,0 (inactive)
11,AGAUCGCUGUCAAAACCCUTT against GFOD1,0.923 (inactive)
12,GGAUAUGGUGAGAAUAGAATT against MTHFS,0.166 (inactive)
13,ACACCUCACUCAUCCUCUUTT against GNAZ,-0.604 (inactive)
14,AACUGAACAUAGCAGAAUUTT against ZNF85,-1.01 (active)
15,ACAUUGAACGUCCCACGUATT against TUBA3E,-0.35 (inactive)
16,UUACAUUGAUUACACUGGATT against RBM24,0.0471 (inactive)
17,GGAAAGAGUUCAGUCGGAATT against ZNF671,-0.0551 (inactive)
18,CGAAGUUCAAGUAUAGGUATT against RAG1,-1.35 (active)
19,GAAUUGGGCUUGUUGAUAUTT against KCNB2,1.22 (active)
20,CGAUGCUUGUCAGUCCCAATT against NOTCH4,-0.384 (inactive)
